In the library only some 3.7% were active in any assay of this set; here they are far more common.
Tau ThT inhib – blocks human tau fibril formation measured by thioflavin T. hit rate 2.1% among 270,000. recombinant tau K18 P301L, heparin-induced fibrillization, ThT fluorescence. AID 1460. P10636. Potency, µM (series often up to 57.4 µM), without a hit: at the top dose activity, negative = inhibition, actives largely listed as inhibitors; further: on the % scale 0 is the no-effect control and ±100 the full control effect; nearly all actives have a fitted effect of over 55% in size
Target sequence (P10636 561-689 P618L limits assumed): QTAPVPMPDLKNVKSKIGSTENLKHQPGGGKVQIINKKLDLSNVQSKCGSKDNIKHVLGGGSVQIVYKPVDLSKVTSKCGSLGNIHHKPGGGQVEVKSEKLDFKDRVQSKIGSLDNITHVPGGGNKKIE
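Heparin-induced (20 uM) aggregation of recombinant human K18 P301L tau, 15 uM unlabeled with 0.24 uM labeled, pH 7 acetate buffer, 6 hr at 37 C with compound. Fibrils quantified by 30 uM ThT fluorescence after 1 hr ambient incubation.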
Tau fluor cs – counter-screen for tau fibril formation inhibitors; tau K18 P301L Alexa594 fluorescence, heparin fibrillization; Potency, µM (series often up to 57.7 µM), for inactives: at the top dose activity change, negative = decrease; hit rate 0.93% among 280,000; further: on the % scale 0 is the no-effect control and ±100 the full control effect; nearly all actives have a fitted effect of over 55% in size
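Human tau K18 P301L (15 uM unlabeled, 0.24 uM Alexa 594-labeled) in 100 mM sodium acetate pH 7 with 20 uM heparin, 6 hr at 37 C. ThT 30 uM added, 1 hr ambient; Alexa 594 FP and total fluorescence read at 555/632 nm.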
HTT ATP protect – Huntington cell model cytoprotection by ATP luminescence. PC12 HTT-Q103 induced, cytoprotection, ATP luminescence, 40 h. Potency, µM (doses to about 56.4 µM), without a hit: cytoprotection (ATP increase), usual class: activators. hit rate 0.14% among 230,000. AID 1471; further: % of control where 0% means no effect; nearly all actives have a fitted effect of over 45% in size
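Quantitative HTS on tebufenozide-induced (100 nM) PC12 cells expressing HTTQ103 exon 1–GFP; compounds tested as a concentration series; survival measured via cellular ATP.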
Tau fibril FP – tau fibrillization inhibition (FP). P10636. Potency, µM (series often up to 57.7 µM), for inactives: top-dose activity, negative = inhibition, most hits filed as inhibitors. K18 P301L tau heparin fibrillization, Alexa594 FP, 6 h. hit rate 0.39% among 280,000; further: on the % scale 0 is the no-effect control and ±100 the full control effect; nearly all actives have a fitted effect of over 55% in size
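Human K18 P301L fragment (15 uM unlabeled plus 0.24 uM Alexa 594-labeled) in 100 mM sodium acetate pH 7 with compound, aggregation induced by 20 uM heparin for 6 hr at 37 C. ThT (30 uM) added for 1 hr, then Alexa 594 FP read.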
HttQ103 aggreg – inhibitors of mutant huntingtin aggregate formation in PC12 cells | hit rate 1.1% among 220,000 | Potency, µM (highest dose often 46.1 µM), for the others: at the highest dose activity change, negative = inhibition, most hits filed as inhibitors | PC12 HttQ103-GFP aggregates, Acumen cytometry, 40 h | AID 1688; further: on the % scale 0 is the no-effect control and ±100 the full control effect; nearly all actives have a fitted effect of over 60% in size
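Huntingtin Q103 exon 1–GFP aggregates in induced PC12 cells (100 nM tebufenozide) were quantified by cytometry from lysates, with compounds dosed in titration.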
Starred values were filed as active, the others as inactive; [ ] = dose if it differs, or a comment. The call rests on the fitted dose curve; in most records, active means well fitted curve in the direction sought with a large enough effect; inconclusive means small, poorly fitted or top-dose-only effect, or another doubt; inactive means no such curve, though single readings can be large; an effect the other way counts as inactive or inconclusive. Potency means the concentration at half of the fitted maximal effect.

Results for O=C(NNC(=O)c1cccnc1)Nc1ccc(Cl)c(Cl)c1 ?
Tau ThT inhib: 8%; Tau fluor cs: 2%; HTT ATP protect: -12%; Tau fibril FP: 13%; HttQ103 aggreg: -6%

How did Cc1cc(C)n2[nH]c(=O)c(N=Nc3ccc(S(N)(=O)=O)cc3)c2n1 do in these assays?
Tau ThT inhib: inconclusive; Tau fluor cs: -2%; HTT ATP protect: 23%[10 µM]; Tau fibril FP: -1%; HttQ103 aggreg: 16%[9.22 µM]

What do the screens show for `COc1cc2[nH]c(Cl)c([N+](=O)[O-])c2cc1OC`?
Tau ThT inhib: 14µM*; Tau fluor cs: inconclusive; HTT ATP protect: -11%[10 µM]; Tau fibril FP: inconclusive; HttQ103 aggreg: 6%[9.22 µM]

Results for CN(C)CCCNc1cc(N2CCN(C3CCCCC3)CC2)c2noc3c2c1C(=O)c1ccccc1-3 ?
Tau ThT inhib: 3.5µM*; Tau fluor cs: inconclusive; Tau fibril FP: inconclusive

How did Nc1cccc2c1C(=O)N(CC(=O)NC13CC4CC(CC(C4)C1)C3)C2=O do in these assays?
Tau ThT inhib: 13%; Tau fluor cs: -6%; HTT ATP protect: -20%[10 µM]; Tau fibril FP: -4%; HttQ103 aggreg: 6%

What do the screens show for `CC(=O)Nc1ccc(-c2csc(Nc3cc(C)ccn3)n2)cc1`?
Tau ThT inhib: 7.1µM*; Tau fluor cs: 16µM*[quencher]; HTT ATP protect: -111%; Tau fibril FP: 8%; HttQ103 aggreg: -9%

What do the screens show for `COc1cc(/C=C/C(=O)c2c(O)cc(C)oc2=O)cc(OC)c1O`?
Tau ThT inhib: 28µM*; Tau fluor cs: inconclusive; HTT ATP protect: 5%; Tau fibril FP: -14%; HttQ103 aggreg: inconclusive

How did COc1ccc(C2=CSC(/N=C/c3ccc(F)cc3)=NN2)cc1 do in these assays?
Tau ThT inhib: 14µM*; Tau fluor cs: inconclusive; HTT ATP protect: 13%; Tau fibril FP: -4%; HttQ103 aggreg: 19%

How did COc1ccccc1CNC(=O)c1c[nH]c2ccc(S(=O)(=O)Nc3cc(C)cc(C)c3)cc2c1=O do in these assays?
Tau ThT inhib: 4%; Tau fluor cs: inconclusive; Tau fibril FP: 8.9µM*

How did CC1=NN(c2ccc(C)cc2)C(=O)/C1=C\C=C\c1ccccc1 do in these assays?
Tau ThT inhib: 7.1µM*; Tau fluor cs: 7.9µM*[quencher]; Tau fibril FP: inconclusive; HttQ103 aggreg: 3%

What do the screens show for `Cc1csc(NC(=O)c2cccn2C)n1`?
Tau ThT inhib: -7%; Tau fluor cs: -5%; HTT ATP protect: -5%; Tau fibril FP: -4%; HttQ103 aggreg: 11%

Results for O=C(O)/C=C(/C(=O)O)[C@]12CCN3CC4=CCO[C@@H]5CC(=O)N[C@@H]1[C@H]5[C@H]4C[C@H]32 ?
HTT ATP protect: 5%[10 µM]

Results for Cc1csc(NC(=O)CSc2nnc(-c3ccncc3)n2C)n1 ?
Tau ThT inhib: -8%; Tau fluor cs: -10%; HTT ATP protect: 0%; Tau fibril FP: -11%; HttQ103 aggreg: 0.0008µM*

What do the screens show for `CCc1c(C)nc2ncnn2c1NCCc1ccc(OC)c(OC)c1`?
Tau ThT inhib: -4%; Tau fluor cs: 5%; HTT ATP protect: 18%[10 µM]; Tau fibril FP: 4%; HttQ103 aggreg: 10µM*

Results for Cc1nn(C(C)C(=O)c2cccc(Cl)c2)c(C)c1[N+](=O)[O-] (stereo unspecified) ?
Tau ThT inhib: -2%; Tau fluor cs: -12%; HTT ATP protect: -30%[10 µM]; Tau fibril FP: -1%; HttQ103 aggreg: 29%

How did COc1ccc(CCNc2nc(SCc3cccc(F)c3)nc3ccccc23)cc1OC do in these assays?
Tau ThT inhib: -1%; Tau fluor cs: -13%; Tau fibril FP: -5%

What do the screens show for `C=NCc1cc2c(OC[C@@H](O)CNC(C)(C)C)cccc2[nH]1`?
Tau ThT inhib: -7%; Tau fluor cs: -6%; HTT ATP protect: -17%; Tau fibril FP: -1%

How did Cn1c(Sc2ccccc2Cl)c(C=O)c2ccccc21 do in these assays?
Tau ThT inhib: -4%; Tau fluor cs: -4%; HTT ATP protect: -16%; Tau fibril FP: 0%; HttQ103 aggreg: 14%

Results for Cc1sc2ncn(CCn3cnc4sc(C)c(C)c4c3=O)c(=O)c2c1C ?
Tau ThT inhib: -2%; Tau fluor cs: -6%; HTT ATP protect: 6%; Tau fibril FP: -4%; HttQ103 aggreg: 0.45µM*

How did CC1(C)OC(C(O)(c2cccc3c2oc2ccccc23)c2cccc3c2oc2ccccc23)C(C(O)(c2cccc3c2oc2ccccc23)c2cccc3c2oc2ccccc23)O1 (stereo unspecified) do in these assays?
Tau ThT inhib: -1%[11.5 µM]; Tau fluor cs: 1%[11.6 µM]; HTT ATP protect: inconclusive; Tau fibril FP: -16%[11.6 µM]

How did O=C(O)COc1ccc(/C=N/NC(=O)c2ccc(-c3csc(Nc4ccc(Cl)cc4)n3)cc2)cc1 do in these assays?
Tau ThT inhib: inconclusive; Tau fluor cs: inconclusive; HTT ATP protect: 13%[10 µM]; Tau fibril FP: -4%; HttQ103 aggreg: 10%[9.22 µM]

Results for Cc1cccc(C)c1NC(=O)C(C)c1ccc(-c2ccccc2)c(F)c1 (stereo unspecified) ?
Tau ThT inhib: -1%; Tau fluor cs: -4%; HTT ATP protect: -29%; Tau fibril FP: 4%; HttQ103 aggreg: 18µM*

Results for Cc1cc(C)n(-c2ccc(N3CCOCC3)nn2)n1 ?
Tau ThT inhib: 3%; Tau fluor cs: 4%; HTT ATP protect: -6%[1.9 µM]; Tau fibril FP: 5%; HttQ103 aggreg: inconclusive

What do the screens show for `COC(=O)c1c(SCC(=O)Nc2cccc(C(F)(F)F)c2)[nH]c2ccccc2c1=O`?
Tau ThT inhib: 14µM*; Tau fluor cs: 16µM*[quencher]; Tau fibril FP: -8%

How did CCN(CCCNC(=O)c1nn(-c2ccc(OC)c(Cl)c2)c(=O)c2c1c1ccccc1n2C)c1ccccc1 do in these assays?
Tau ThT inhib: -4%; Tau fluor cs: inconclusive; Tau fibril FP: -13%

How did COc1cc([N+](=O)[O-])cc(/C=N/NC(=O)C(C)Nc2cccc(C)c2)c1O (stereo unspecified) do in these assays?
Tau ThT inhib: 11µM*; Tau fluor cs: -23%; HTT ATP protect: 25%[10 µM]; Tau fibril FP: 9%; HttQ103 aggreg: 10µM*

What do the screens show for `Cc1cc(C)c2nc(NNC(=O)c3ccc(S(=O)(=O)N4CCc5ccccc5C4)cc3)sc2c1`?
Tau ThT inhib: -17%; Tau fluor cs: inconclusive; Tau fibril FP: 3%; HttQ103 aggreg: 6%

Results for O=C1C(Cl)=C(N2CCN(Cc3ccccc3)CC2)C(=O)N1c1ccccc1 ?
Tau ThT inhib: 16µM*; Tau fluor cs: inconclusive; HTT ATP protect: -18%; Tau fibril FP: 25µM*; HttQ103 aggreg: -4%

What do the screens show for `CN(C)c1ccc(NC(=O)c2ccc(COc3cccc(Cl)c3)o2)cc1`?
Tau ThT inhib: 11µM*; Tau fluor cs: inconclusive; HTT ATP protect: -50%; Tau fibril FP: inconclusive; HttQ103 aggreg: inconclusive

Results for CN(C)CCCn1c(SCC(=O)Nc2nc(-c3cccc(Br)c3)cs2)nc2ccccc2c1=O ?
Tau ThT inhib: inconclusive; Tau fluor cs: -8%; HTT ATP protect: 11%[10 µM]; Tau fibril FP: -13%; HttQ103 aggreg: -3%[9.22 µM]

What do the screens show for `O=C(N/N=C/c1sc2ccccc2c1O)c1ccccc1`?
Tau ThT inhib: inconclusive; Tau fluor cs: inconclusive; HTT ATP protect: -79%[10 µM]; Tau fibril FP: -7%; HttQ103 aggreg: 3.2µM*

Assay outcomes as filed in PubChem BioAssay.
